Experiment [1] in a line: small molecules captured by biotinylated probe aFSTL3 – biochemical, small-molecule microarray, fluorescence 635/667, stem cell growth factor project, primary screen (AID 1064).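 Further: measures binding of the biotinylated anti-FSTL3 antibody to printed compounds.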 The conditions noted are these: higher = more signal.
Experiment [2] in a line: binders from COS7 lysate, DM2A8 probe, primary screen, torsin A project, cell lysate, small-molecule microarray, fluorescence 635/667 (AID 1065). The conditions noted are these: higher = more signal, COS7 lysate expressing mutant human TOR1A.
Experiment [3] in a line: small molecules captured by biotinylated probe aFGF2 – biochemical, small-molecule microarray, fluorescence 635/667, stem cell growth factor project, primary screen (AID 1067).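 Further: measures binding of biotinylated aFGF2 protein to printed compounds on slides; z-score merges feature fluorescence and signal-to-noise across triplicate slides.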 Particulars: higher = more signal.
The nature of experiment [4]: small molecules captured by biotinylated probe aFGF10 – biochemical, small-molecule microarray, fluorescence 635/667, stem cell growth factor project, primary screen (AID 1071).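 Further: score merges 667 nm spot intensity and signal to noise from triplicate slides.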 The conditions noted are these: higher = more signal.
The target in experiment [5] is Neurogenic locus notch homolog protein 2 (Homo sapiens) (UniProt Q04721). The experiment in a line: small molecules binding Notch2 protein – biochemical, small-molecule microarray, 635 nm fluorescence, stem cell growth factors, primary screen (AID 1073). Particulars: higher = more signal.
In experiment [6] the target is Pro-neuregulin-1, membrane-bound isoform (Homo sapiens) (UniProt Q02297). Description: small molecules binding neuregulin-1 protein – biochemical, small-molecule microarray, fluorescence 635/667, psychiatric disease protein project, primary screen (AID 1075).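 Further: score combines 667 nm spot fluorescence with signal to noise.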 Particulars: NRG1 binding, 635 nm fluorescence, higher = more signal.
Experiment [7] concerns Neuregulin-1 EGF-like domain. The experiment in a line: small molecules binding NRG1 EGF domain – biochemical, small-molecule microarray, 635 nm fluorescence, primary screen (AID 1081).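 Further: binding of the protein to compounds printed on small-molecule microarray slides.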 Particulars: higher = more signal.
The nature of experiment [8]: FRG1 expression reporter modulators in myotubes – cell-based, C2C12 myotubes, firefly/Renilla luciferase, luminescence, FRG1 inhibition for FSHD, primary screen (AID 1084). Particulars: FRG1 promoter luciferase, higher = more signal, called active from +8 up or from −8 down.
The nature of experiment [9]: small molecules captured by biotinylated probe aFST – biochemical, small-molecule microarray, fluorescence 635/667, stem cell growth factor project, primary screen (AID 1086).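 Further: score merges 667 nm fluorescence with signal-to-noise of each printed compound spot.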 Particulars: higher = more signal.
A short description of experiment [10]: binders of probe aHhip on microarray, primary screen, stem cell growth factor project, biochemical, small-molecule microarray, fluorescence 635/667 (AID 1087).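 Further: score merges spot fluorescence at 667nm with spot signal to noise ratio.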 The conditions noted are these: higher = more signal.
The test system of experiment [11] is PRMT1 (protein arginine N-methyltransferase 1). Description: small molecules binding arginine methyltransferase PRMT1 – biochemical, small-molecule microarray, 635 nm fluorescence, primary screen (AID 1088).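 Further: binding of Prmt1 protein to compounds spotted on small-molecule microarray slides.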 The conditions noted are these: higher = more signal.
A short description of experiment [12]: growth effects on S. cerevisiae YJM789 – YJM789 clinical isolate, OD600, 24 h, basal, primary screen (AID 1089).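 Further: growth of clinical yeast isolate S. cerevisiae YJM 789 seeded 1000 cells per well; test concentration not given here.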 Particulars: higher = more signal, called active from +8 up or from −8 down.
Experiment [13] in a line: S. pombe growth modifiers, basal conditions – strain 972, OD600, 24 h, no modulator, primary screen (AID 1090).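 Further: basal condition with compound alone and no growth modifier present; test concentration not given here.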 Particulars: S. pombe 972 growth, higher = more signal, called active from +8 up or from −8 down.
Experiment [14] in a line: budding yeast growth modifiers under rapamycin – strain BY4716, OD600, 96 h, primary screen (AID 1091). Further: test concentration not given here. Particulars: S. cerevisiae BY4716 + rapamycin, higher = more signal, called active from +8 up or from −8 down.
In experiment [15] the target is Torsin-1A-interacting protein 2 (Homo sapiens) (UniProt Q8NFQ8). Description: small molecules binding lysate-expressed LULL1 – cell lysate, human LULL1 lysate, 635/667 nm fluorescence, primary screen (AID 1092).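 Further: probe is lysate of COS7 cells overexpressing human LULL1; score merges per-feature 667 nm fluorescence with signal-to-noise.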 The conditions noted are these: small-molecule microarray, hLULL1 lysate binding, 635 nm fluorescence; higher = more signal.
Experiment [16] is described as follows: optical density change of DRC41 E. coli – strain DRC41, OD650, 24 h, E. coli filamentation project, primary screen (AID 1093).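 Further: MC1000 strain lacking acrAB efflux and sulA so SOS filamentation is blocked; test concentration not given here.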 The conditions noted are these: E. coli DRC41 growth, higher = more signal, called active from +8 up or from −8 down.
The nature of experiment [17]: probe aLefty2 binding to arrayed compounds – biochemical, biotinylated probe, 635/667 nm fluorescence, primary screen (AID 1094).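 Further: score merges spot fluorescence near 667 nm with spot signal-to-noise ratio.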 Particulars: small-molecule microarray, higher = more signal.
Experiment [18] concerns Noggin (protein binding on small-molecule microarray). The experiment in a line: small molecules binding Noggin protein – biochemical, 635/667 nm fluorescence, primary screen (AID 1095).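 Further: score merges 667 nm feature fluorescence with signal to noise over triplicate slides.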 Particulars: 635 nm fluorescence, higher = more signal.
Experiment [19] addresses Neurogenic locus notch homolog protein 3 (Homo sapiens) (UniProt Q9UM47). The experiment in a line: small molecules binding NOTCH3 protein – biochemical, 635/667 nm fluorescence, primary screen (AID 1096). The conditions noted are these: small-molecule microarray, 635 nm fluorescence, higher = more signal.
The nature of experiment [20]: probe aEGFR binding to arrayed compounds – biochemical, biotinylated probe, 635/667 nm fluorescence, primary screen (AID 1097).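 Further: probe is a biotinylated anti-EGFR antibody binding compounds printed on slides; score combines fluorescence near 667 nm and signal to noise of each spot.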 The conditions noted are these: small-molecule microarray, higher = more signal.

The source made the active and inactive calls.

Torsin-1A-interacting protein 2 (Homo sapiens), sequence (Q8NFQ8 whole entry, looked up): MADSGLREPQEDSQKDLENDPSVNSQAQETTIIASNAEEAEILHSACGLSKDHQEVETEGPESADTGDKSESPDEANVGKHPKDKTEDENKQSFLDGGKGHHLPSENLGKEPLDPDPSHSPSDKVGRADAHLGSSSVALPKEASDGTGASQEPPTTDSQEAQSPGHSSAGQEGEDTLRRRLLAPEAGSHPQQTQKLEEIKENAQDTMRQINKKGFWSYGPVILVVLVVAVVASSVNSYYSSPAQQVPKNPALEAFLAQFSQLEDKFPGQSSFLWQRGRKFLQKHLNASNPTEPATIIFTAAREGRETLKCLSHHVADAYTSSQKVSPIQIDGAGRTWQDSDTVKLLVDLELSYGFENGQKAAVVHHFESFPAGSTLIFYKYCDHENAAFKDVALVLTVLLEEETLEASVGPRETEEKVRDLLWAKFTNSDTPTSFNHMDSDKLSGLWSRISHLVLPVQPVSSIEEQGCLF
Neurogenic locus notch homolog protein 3 (Homo sapiens), sequence (Q9UM47 whole entry, looked up): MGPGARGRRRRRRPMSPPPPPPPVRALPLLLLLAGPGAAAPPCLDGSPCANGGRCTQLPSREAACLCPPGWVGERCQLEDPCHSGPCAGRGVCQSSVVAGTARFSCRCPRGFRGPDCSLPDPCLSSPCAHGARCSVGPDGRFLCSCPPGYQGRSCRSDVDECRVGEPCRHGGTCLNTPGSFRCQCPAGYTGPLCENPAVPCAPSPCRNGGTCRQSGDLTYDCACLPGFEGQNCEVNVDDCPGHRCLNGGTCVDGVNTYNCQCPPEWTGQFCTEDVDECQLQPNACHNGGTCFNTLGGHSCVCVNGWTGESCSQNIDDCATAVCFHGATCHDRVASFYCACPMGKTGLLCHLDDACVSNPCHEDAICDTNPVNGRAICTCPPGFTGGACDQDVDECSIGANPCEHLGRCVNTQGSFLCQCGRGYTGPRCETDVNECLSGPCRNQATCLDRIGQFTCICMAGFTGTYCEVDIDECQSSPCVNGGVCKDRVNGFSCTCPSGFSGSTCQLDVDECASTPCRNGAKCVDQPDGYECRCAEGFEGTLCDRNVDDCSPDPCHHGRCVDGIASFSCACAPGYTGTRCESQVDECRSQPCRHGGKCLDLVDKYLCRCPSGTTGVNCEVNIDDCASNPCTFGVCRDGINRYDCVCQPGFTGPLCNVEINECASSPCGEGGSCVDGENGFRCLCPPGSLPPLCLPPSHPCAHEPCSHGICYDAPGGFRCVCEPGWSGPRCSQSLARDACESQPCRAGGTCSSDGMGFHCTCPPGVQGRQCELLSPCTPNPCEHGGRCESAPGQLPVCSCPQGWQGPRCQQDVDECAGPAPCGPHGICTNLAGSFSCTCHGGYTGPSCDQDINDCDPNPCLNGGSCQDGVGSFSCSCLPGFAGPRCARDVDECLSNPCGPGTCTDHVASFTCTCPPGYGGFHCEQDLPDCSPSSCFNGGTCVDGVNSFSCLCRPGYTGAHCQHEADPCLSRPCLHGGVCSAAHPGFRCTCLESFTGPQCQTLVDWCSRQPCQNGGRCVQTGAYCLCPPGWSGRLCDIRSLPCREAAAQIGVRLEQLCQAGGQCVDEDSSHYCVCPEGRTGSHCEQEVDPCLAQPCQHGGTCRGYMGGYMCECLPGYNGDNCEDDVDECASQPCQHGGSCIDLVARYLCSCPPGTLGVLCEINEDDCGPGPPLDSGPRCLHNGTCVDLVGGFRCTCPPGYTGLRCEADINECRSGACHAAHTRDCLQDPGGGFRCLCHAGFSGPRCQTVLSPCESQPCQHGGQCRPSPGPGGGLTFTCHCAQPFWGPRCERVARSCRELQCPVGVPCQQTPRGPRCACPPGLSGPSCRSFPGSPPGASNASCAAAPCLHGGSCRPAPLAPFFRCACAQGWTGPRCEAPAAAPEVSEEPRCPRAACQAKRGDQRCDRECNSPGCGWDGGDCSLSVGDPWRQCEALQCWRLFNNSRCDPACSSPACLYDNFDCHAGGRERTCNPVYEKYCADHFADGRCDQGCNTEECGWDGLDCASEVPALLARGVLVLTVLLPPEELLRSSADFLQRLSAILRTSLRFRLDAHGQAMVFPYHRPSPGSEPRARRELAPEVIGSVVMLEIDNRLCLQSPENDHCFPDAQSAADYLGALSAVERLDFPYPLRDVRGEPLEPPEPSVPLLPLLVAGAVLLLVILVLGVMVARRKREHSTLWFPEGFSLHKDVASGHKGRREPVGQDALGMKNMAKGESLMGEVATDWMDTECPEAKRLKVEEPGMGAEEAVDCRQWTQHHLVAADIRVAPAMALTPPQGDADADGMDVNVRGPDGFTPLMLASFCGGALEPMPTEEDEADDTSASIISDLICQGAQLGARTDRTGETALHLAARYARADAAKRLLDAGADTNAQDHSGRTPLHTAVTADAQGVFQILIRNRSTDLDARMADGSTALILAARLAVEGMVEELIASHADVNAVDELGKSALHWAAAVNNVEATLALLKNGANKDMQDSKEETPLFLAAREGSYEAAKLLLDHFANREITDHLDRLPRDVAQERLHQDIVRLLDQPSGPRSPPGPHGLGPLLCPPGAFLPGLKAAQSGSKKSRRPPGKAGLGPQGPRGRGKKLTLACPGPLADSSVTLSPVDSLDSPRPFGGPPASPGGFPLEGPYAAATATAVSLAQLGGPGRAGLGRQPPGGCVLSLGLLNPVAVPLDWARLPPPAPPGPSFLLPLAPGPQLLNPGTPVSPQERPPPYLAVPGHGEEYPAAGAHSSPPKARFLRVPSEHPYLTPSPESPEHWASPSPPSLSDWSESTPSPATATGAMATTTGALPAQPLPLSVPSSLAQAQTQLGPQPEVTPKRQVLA
Pro-neuregulin-1, membrane-bound isoform (Homo sapiens), sequence (Q02297 whole entry, looked up, the tested form may be a part, canonical isoform): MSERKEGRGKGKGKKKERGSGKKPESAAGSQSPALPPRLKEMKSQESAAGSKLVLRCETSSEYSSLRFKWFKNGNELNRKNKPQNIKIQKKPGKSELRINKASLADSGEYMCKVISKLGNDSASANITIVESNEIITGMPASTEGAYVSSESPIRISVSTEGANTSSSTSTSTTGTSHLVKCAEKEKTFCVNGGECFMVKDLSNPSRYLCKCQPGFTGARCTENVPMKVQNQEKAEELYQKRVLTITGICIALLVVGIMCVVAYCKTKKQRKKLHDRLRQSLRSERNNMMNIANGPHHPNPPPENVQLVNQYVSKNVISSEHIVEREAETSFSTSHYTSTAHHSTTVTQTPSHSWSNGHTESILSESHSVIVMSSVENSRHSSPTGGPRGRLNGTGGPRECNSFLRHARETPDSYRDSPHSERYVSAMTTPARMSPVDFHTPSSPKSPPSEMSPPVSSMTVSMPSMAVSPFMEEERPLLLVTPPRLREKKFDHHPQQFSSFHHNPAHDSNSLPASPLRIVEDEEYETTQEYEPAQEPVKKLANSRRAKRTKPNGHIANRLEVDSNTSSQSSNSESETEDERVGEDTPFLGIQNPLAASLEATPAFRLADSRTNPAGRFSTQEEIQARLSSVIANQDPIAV

Take `COCCOC(=O)N1C(=O)[C@@]2(c3cc(C#CC4(O)CCCCCC4)ccc31)[C@H](C(=O)Nc1nc3ccccc3s1)[C@H]1C(=O)O[C@H](c3ccccc3)[C@H](c3ccccc3)N1[C@@H]2c1ccc(OCCO)cc1`: the composite z-score in experiment [1] was -0.568; in [2], 0.392; in experiment [3], -0.083; in [4] it was 0.797; in experiment [5], 1.07; in experiment [6], 0.727. Moreover, the composite z-score was 1.15 in [7]; 0.277 in experiment [9]; 0.0749 in experiment [10]; 1.55 in experiment [11]; 1.87 in experiment [15]; -0.0458 in experiment [17]. Besides, the composite z-score worked out at 1.45 in experiment [18], 1.09 in experiment [19] and 0.0064 in [20]. Besides, the z-score in experiment [8] was 4.24 (inactive); in [12], 2.38 (inactive); in [13], 1.32 (inactive); in experiment [14], 4.01 (inactive); in experiment [16], 0.76 (inactive).

With `O=C1C2C=CC(C(O)c3ccc(F)cc3)N(Nc3ccc([N+](=O)[O-])cc3)C2C(=O)N1c1ccccc1` (stereo not given), the composite z-score is 0.0759 in [1]; -0.358 in [2]; 0.16 in experiment [3]; 0.305 in experiment [4]; 1.45 in experiment [5]; 2 in experiment [6]. In addition, the composite z-score in experiment [7] came out at 1.37; in experiment [9], 1.02; in experiment [10], 0.0373; in experiment [11] it was 1.35; in experiment [15] it was 3.27; in experiment [17] it was 0.187. For the same molecule, the composite z-score in experiment [18] was 0.257; in experiment [19], 1.1; in experiment [20], -0.0435. Besides, the z-score is -0.132 (inactive) in [8]; 0.099 (inactive) in [12]; 1.75 (inactive) in [13]; 1.96 (inactive) in [14]; -0.848 (inactive) in experiment [16].

On to `COCCOC(=O)N1C(=O)[C@@]2(c3cc(C#CC4=CCCCC4)ccc31)[C@H](c1ccc(OCCO)cc1)N1[C@H](c3ccccc3)[C@H](c3ccccc3)OC(=O)[C@H]1[C@@H]2C(=O)N1CCc2cc(OC)c(OC)cc2C1`, for which the composite z-score was -0.16 in [1]; 0.36 in experiment [2]; -0.0242 in experiment [3]; 0.666 in [4]; 1.43 in [5]; 0.395 in experiment [6]. Besides, the composite z-score in experiment [7] was 1.15; in experiment [9], 0.596; in [10], -0.0994; in experiment [11] it was 1.55; in experiment [15], 1.94; in experiment [17], 0.034. For the same molecule, the composite z-score amounted to 0.921 in experiment [18], 1.06 in [19] and 0.119 in experiment [20]. Moreover, the z-score in experiment [8] is -0.211 (inactive); in [12] it was 2.47 (inactive); in experiment [13], 0.535 (inactive); in experiment [14], 4.01 (inactive); in [16], 1.96 (inactive).

As for `CC(=CC1CCCCC1)[C@@H](NC(=O)c1cccnc1)c1ccc(-c2ccccc2)cc1`, the composite z-score in [1] is 0.365; in experiment [2] it was -0.545; in experiment [3], 0.0021; in experiment [4] it was -0.25; in experiment [5] it was 0.142; in experiment [6], 0.0657. Further, the composite z-score was -0.362 in [7]; 0.281 in experiment [9]; -0.194 in experiment [10]; -0.0028 in experiment [11]; 1.16 in [15]; -0.0042 in [17]. Also, the composite z-score in experiment [18] is -0.18; in experiment [19] it was 0.298; in experiment [20], -0.222. For the same molecule, the z-score was -0.972 (inactive) in [8]; 1.36 (inactive) in experiment [12]; 0.92 (inactive) in experiment [13]; 2.06 (inactive) in [14]; -2.18 (inactive) in [16].

As for `CC(=O)NCCCC[C@@H]1NC(=O)[C@H]2C[C@@H](C(=O)NCCCCCNC(=O)CS)[C@@H](c3ccc(O)cc3)N2C1=O`, the composite z-score in experiment [1] was 0.894; in experiment [2] it was 0.122; in [3], -0.0358; in experiment [4] it was -0.0035; in experiment [5] it was -0.886; in experiment [6], 0.0616. For the same molecule, the composite z-score is 1.34 in experiment [7]; -0.226 in [9]; -0.175 in experiment [10]; 0.524 in [11]; 1.69 in experiment [15]; -0.0727 in experiment [17]. Moreover, the composite z-score in experiment [18] was -0.309; in experiment [19] it was -0.527; in experiment [20] it was -0.171. Also, the z-score in experiment [8] was 0.515 (inactive); in experiment [12], 1.16 (inactive); in experiment [13], 0.0772 (inactive); in experiment [14], 1.76 (inactive); in [16] it was 0.358 (inactive).

Turning to `COc1ccc(C(=O)Nc2cccc(CN3C(=O)[C@]4(O[C@H](CCn5cc(CCO)nn5)[C@@H]([Si](C)(C)c5ccc(OC)cc5)[C@@H]4C)c4ccccc43)c2)cc1`, the composite z-score was 0.287 in experiment [1]; -0.161 in [2]; -0.116 in experiment [3]; -0.13 in experiment [4]; 0.91 in experiment [5]; 0.654 in experiment [6]. Moreover, the composite z-score in experiment [7] is 1.04; in experiment [9], 0.372; in experiment [10], -0.137; in experiment [11] it was 1.06; in experiment [15] it was 1.2; in experiment [17], 0.143. The composite z-score amounted to 0.367 in experiment [18], 0.556 in [19] and 0.0848 in experiment [20]. The z-score in [8] is -2.91 (inactive); in experiment [12], 0.901 (inactive); in experiment [13], -14.9 (active); in experiment [14] it was 1.15 (inactive); in [16], 0.506 (inactive).

For the molecule `CC(C)OC(=O)C=C1C[C@@H](c2cccc(Cl)c2)O[C@@H](c2cccc(Cl)c2)O1`, the composite z-score is 0.614 in experiment [1]; 0.31 in experiment [2]; 0.0442 in experiment [3]; 0.771 in experiment [4]; 0.028 in experiment [5]; 0.903 in experiment [6]. Also, the composite z-score in experiment [7] was 0.891; in experiment [9], 0.186; in experiment [10], -0.189; in [11], -0.341; in experiment [15], 1.99; in [17], -0.0009. The composite z-score in experiment [18] is -0.225; in [19], -0.735; in [20], -0.13. The z-score in [8] is -0.582 (inactive); in [12], -0.338 (inactive); in experiment [13], -5.58 (inactive); in experiment [14], -0.764 (inactive); in experiment [16], -0.391 (inactive).

`O=C1O[C@H](c2ccccc2)[C@H](c2ccccc2)N2[C@H]1[C@@H](C(=O)N1CCN(c3ncccn3)CC1)[C@]1(C(=O)Nc3ccc(C#CC4=CCCCC4)cc31)[C@H]2c1ccccc1OCCO`: the composite z-score in [1] is -0.218; in experiment [2], 0.337; in [3] it was 0.009; in experiment [4], 0.548; in [5] it was 1.25; in experiment [6], 0.694. Also, the composite z-score in [7] was determined as 1.26; in experiment [9], 0.239; in [10], 0.0139; in experiment [11], 1.53; in experiment [15], 2.65; in experiment [17], 0.276. Further, the composite z-score was 0.922 in experiment [18], 1.07 in experiment [19] and -0.0493 in [20]. For the same molecule, the z-score in experiment [8] is -0.342 (inactive); in experiment [12], 1.08 (inactive); in [13], 0.759 (inactive); in experiment [14], 3.51 (inactive); in experiment [16], 0.071 (inactive).

For `COc1cc2c(cc1O)C(c1cccs1)N(Cc1cccc(OC(F)(F)F)c1)CC2` (stereo not given), the composite z-score in experiment [1] was 0.0011; in experiment [2], 0.61; in experiment [3] it was -0.114; in [4], -0.0012; in experiment [5], 0.192; in [6] it was 1.39. The composite z-score is 0.774 in [7]; -0.146 in experiment [9]; -0.164 in experiment [10]; 1.46 in experiment [11]; 2.1 in [15]; -0.0785 in experiment [17]. For the same molecule, the composite z-score in [18] was -0.648; in experiment [19] it was 0.108; in experiment [20], -0.139. The z-score is -0.79 (inactive) in experiment [8]; -2.16 (inactive) in experiment [12]; -8.15 (active) in experiment [13]; -2.63 (inactive) in [14]; -0.878 (inactive) in [16].

The values are drawn from PubChem BioAssay.
